Results filed as inconclusive are left out. Activity calls are given as the source filed them. Unless noted, calls follow the shape of the dose curve; as a rule, active = well fitted curve in the direction sought with a large enough effect; inconclusive = small, poorly fitted or top-dose-only effect, or another doubt; inactive = no such curve, though single readings can be large; an effect the other way counts as inactive or inconclusive.
Key:
[1] = target: Lysosomal acid glucosylceramidase (Homo sapiens) (UniProt P04062); assay: Glucocerebrosidase-p2 (AID 348; in the data active = potency below about 10 µM; also: potency is read from the fitted curve at half-maximal effect); details: purified GBA, blue fluorogenic substrate, 40 min
Chain of Lysosomal acid glucosylceramidase (Homo sapiens) (P04062 whole entry, looked up): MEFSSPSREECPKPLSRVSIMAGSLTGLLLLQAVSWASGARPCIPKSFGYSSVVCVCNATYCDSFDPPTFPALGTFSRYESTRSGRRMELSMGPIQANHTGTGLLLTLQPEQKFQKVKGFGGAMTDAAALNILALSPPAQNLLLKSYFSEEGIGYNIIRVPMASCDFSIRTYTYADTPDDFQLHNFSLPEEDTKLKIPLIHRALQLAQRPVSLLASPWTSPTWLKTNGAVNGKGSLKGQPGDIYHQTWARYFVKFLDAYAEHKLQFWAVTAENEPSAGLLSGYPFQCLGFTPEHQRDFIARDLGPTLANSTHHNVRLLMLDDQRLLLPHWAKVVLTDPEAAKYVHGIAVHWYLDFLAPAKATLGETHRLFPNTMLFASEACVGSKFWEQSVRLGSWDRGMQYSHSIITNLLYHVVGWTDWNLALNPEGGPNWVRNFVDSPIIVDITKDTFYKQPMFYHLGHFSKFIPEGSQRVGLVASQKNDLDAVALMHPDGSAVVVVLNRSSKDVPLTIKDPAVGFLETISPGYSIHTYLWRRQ
In short: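 Compounds titrated from 0.6 nM upwards against 0.2 nM enzyme in pH 5.9 citric acid/KH2PO4, taurocholate, tween-20; blue fluorogenic substrate 80 uM, 40 min room temperature, stopped and read Ex 365/Em 440 for AC50.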

[2] = AP1 Signaling Pathway (AID 357; active = well fitted curve in either direction with a large enough effect, not every such curve was filed as active; also: % is scaled to controls: 0 for no effect and ±100 for the full control effect); details: ME-180 AP-1-bla reporter, EGF-induced, beta-lactamase ratio, 5 h; at 7.69 µM (top of the series) unless noted
In short: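 AP-1-bla ME-180 cells with beta-lactamase reporter under AP-1 response element, stimulated with EC50 EGF; compounds titrated, 5 hours at 37 degrees Celsius. CCF4 read at 460/530 nm ratio; positive and negative modulators judged by AC50.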

[3] = target: Cytochrome P450 1A2 (Homo sapiens) (UniProt P05177); assay: p450-cyp1a2 (AID 410; calls by dose curve; also: potency is read from the fitted curve at half-maximal effect); details: recombinant CYP1A2, luciferin-ME demethylation, luminescence; series mostly up to 57 µM
Chain of Cytochrome P450 1A2 (Homo sapiens) (P05177 whole entry, looked up): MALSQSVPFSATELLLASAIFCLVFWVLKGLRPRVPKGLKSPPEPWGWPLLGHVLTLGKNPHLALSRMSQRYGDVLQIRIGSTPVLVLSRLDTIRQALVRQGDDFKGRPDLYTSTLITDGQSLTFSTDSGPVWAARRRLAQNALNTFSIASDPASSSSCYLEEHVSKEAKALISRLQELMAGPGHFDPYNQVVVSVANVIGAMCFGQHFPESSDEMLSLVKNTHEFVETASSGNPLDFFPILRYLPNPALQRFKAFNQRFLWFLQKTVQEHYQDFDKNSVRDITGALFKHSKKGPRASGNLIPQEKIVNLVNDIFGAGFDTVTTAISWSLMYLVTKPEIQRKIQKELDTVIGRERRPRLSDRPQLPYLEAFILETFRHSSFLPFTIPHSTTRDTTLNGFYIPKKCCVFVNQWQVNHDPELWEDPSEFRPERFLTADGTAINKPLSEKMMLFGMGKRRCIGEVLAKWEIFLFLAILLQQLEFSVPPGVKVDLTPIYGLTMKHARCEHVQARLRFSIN
In short: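 Inhibition was calculated relative to 57 uM furafylline (full inhibition). The reaction used human CYP1A2 at 20nM with Luciferin-ME at its Km, 100uM, driven by an NADPH-regenerating system for 60 min at room temperature.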

[4] = NFAT Signaling Pathway (AID 444; active = well fitted curve in either direction with a large enough effect, not every such curve was filed as active;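 also: carbachol stimulus at about its EC50 of 1 µM final; % is scaled to controls: 0 for no effect and ±100 for the full control effect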); details: Jurkat NFAT-bla M1, carbachol, beta-lactamase ratio, 5 h; at 7.69 µM (top of the series) unless noted
In short: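 Jurkat cells carrying an NFAT-driven β-lactamase reporter and co-transfected muscarinic M1 receptor were treated with compound plus carbachol (1 uM final, an EC50 level) for 5 h at 37 °C. CCF4 loading followed for 1 h at RT; 460/530 nm ratio gave %activity.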

[5] = Stat Signaling Pathway (AID 446; active = well fitted curve in either direction with a large enough effect, not every such curve was filed as active;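 also: ME-180 cervical cancer cells given 40 pM IL-6 alongside compound; SIE-controlled beta-lactamase reporter measured as 460/530 nm FRET emission ratio; % is scaled to controls: 0 for no effect and ±100 for the full control effect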); details: ME-180 SIE beta-lactamase reporter, IL-6 stimulated, 5 h; at 7.69 µM (top of the series) unless noted
In short: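 ME-180 SIE-bla cells; overnight plating; cpd + IL-6 40 pM, 5 h, 37 C; LiveBLAzer 2.5 h RT; 460/530 nm emission ratio. Normalized to 300 pM IL-6 and 125 nM JAK inhibitor controls.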

[6] = target: Glucocorticoid receptor (Homo sapiens) (UniProt P04150); assay: GR-GFP Redistribution (AID 450;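 active = compounds whose dose series gives a full or clear partial fitted curve of increased nuclear translocation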; also: potency is read from the fitted curve at half-maximal effect); details: U2OS GR-GFP nuclear translocation, laser cytometry, 2 h
Chain of Glucocorticoid receptor (Homo sapiens) (P04150 whole entry, looked up, the tested form may be a part): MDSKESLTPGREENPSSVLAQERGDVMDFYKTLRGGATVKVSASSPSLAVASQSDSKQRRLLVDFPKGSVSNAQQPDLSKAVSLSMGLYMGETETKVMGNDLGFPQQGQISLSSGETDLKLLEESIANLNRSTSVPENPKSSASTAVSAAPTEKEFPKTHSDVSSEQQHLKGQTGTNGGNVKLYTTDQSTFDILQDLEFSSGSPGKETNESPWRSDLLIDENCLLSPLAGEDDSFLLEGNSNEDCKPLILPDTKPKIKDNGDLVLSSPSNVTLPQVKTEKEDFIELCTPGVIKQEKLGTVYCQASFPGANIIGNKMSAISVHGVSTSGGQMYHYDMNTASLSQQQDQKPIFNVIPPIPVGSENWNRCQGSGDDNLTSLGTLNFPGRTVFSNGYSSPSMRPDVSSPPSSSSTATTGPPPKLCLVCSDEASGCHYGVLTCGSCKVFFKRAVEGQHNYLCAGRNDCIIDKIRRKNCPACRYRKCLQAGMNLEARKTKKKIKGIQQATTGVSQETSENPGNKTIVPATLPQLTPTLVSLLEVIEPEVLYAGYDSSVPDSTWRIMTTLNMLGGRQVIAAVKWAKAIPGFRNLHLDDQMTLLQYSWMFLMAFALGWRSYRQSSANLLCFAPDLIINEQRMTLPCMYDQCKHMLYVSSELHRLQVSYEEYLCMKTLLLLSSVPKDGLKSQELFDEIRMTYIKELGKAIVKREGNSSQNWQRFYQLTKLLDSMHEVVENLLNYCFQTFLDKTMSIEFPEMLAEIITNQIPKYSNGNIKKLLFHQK

[7] = target: Glucocorticoid receptor (Homo sapiens) (UniProt P04150); assay: GR-EFC Redistribution (AID 451; calls by dose curve; also: potency is read from the fitted curve at half-maximal effect); details: CHO-K1 GR-EFC translocation, beta-gal luminescence, 2 h
In short: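 CHO-K1 cells stably expressing nuclear-localized β-gal enzyme acceptor and GR fused C-terminally to the enzyme donor fragment; ligand-driven nuclear translocation restores β-gal by complementation. Compounds titrated up to 46 uM final, 2 h at 37 °C; luminescence read.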

[8] = target: Mitogen-activated protein kinase 10 (Mus musculus) (UniProt Q61831); assay: JNK3 AlphaScreen Assay (AID 530; active = well fitted curve in either direction with a large enough effect, not every such curve was filed as active;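 also: kinase came from lysate of stimulated human HepG2 cells; signal reports phosphorylation of biotinylated GST-cJun 1-79 at Ser73 with 10 µM ATP; % is scaled to controls: 0 for no effect and ±100 for the full control effect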); details: JNK3 lysate, c-Jun phosphorylation; series mostly up to 57.1 µM
In short: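 JNK3 came from HepG2 lysates pre-activated with IL-1beta and TNF-alpha and phosphorylated biotinylated GST-cJun (1-79) at 10 uM ATP, pH 7.6, room temperature. Compounds were titrated. AlphaScreen signal used anti-phospho-cJun (Ser73) antibody.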

[9] = target: Cytochrome P450 3A4 (Homo sapiens) (UniProt P08684); assay: qHTS Assay for Inhibitors and Substrates of Cytochrome P450 3A4 (AID 884); details: recombinant CYP3A4, Luciferin-PPXE luminescence; series mostly up to 57.1 µM; also: potency is read from the fitted curve at half-maximal effect; nearly all actives have a fitted effect of over 50% in size
Chain of Cytochrome P450 3A4 (Homo sapiens) (P08684 whole entry, looked up): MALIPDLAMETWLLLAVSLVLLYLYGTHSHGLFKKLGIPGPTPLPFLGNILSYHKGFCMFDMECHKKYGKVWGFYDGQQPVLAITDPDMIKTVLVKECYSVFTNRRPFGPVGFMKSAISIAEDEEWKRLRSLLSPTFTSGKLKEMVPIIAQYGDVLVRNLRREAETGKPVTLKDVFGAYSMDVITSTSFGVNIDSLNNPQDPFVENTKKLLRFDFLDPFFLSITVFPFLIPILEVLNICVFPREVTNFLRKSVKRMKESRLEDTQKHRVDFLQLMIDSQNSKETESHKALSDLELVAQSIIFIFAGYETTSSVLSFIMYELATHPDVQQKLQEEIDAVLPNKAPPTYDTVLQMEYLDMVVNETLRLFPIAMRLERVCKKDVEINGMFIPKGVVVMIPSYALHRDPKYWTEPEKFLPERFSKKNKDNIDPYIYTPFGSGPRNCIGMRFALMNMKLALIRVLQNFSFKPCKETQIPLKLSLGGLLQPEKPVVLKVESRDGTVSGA
In short: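 20 nM human CYP3A4 with 25 uM Luciferin-PPXE (at KM) in 200 mM KPO4, preincubated 10 min with compound; NADPH regeneration started a 60 min RT reaction. Luciferin detected by luminescence, normalized to 57 uM ketoconazole as full inhibition.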

[10] = target: Cytochrome P450 3A4 (Homo sapiens) (UniProt P08684); assay: qHTS Assay for Activators of Cytochrome P450 3A4 (AID 885); details: recombinant CYP3A4, Luciferin-PPXE luminescence, 60 min; series mostly up to 57.1 µM; also: nearly all actives have a fitted effect of over 65% in size
In short: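 20nM CYP3A4 + 25uM Luciferin-PPXE (=KM), 200mM KPO4; cpd 10 min RT; NADPH regen, 60 min RT; stop w/ detection buffer, 20 min; luminescence. Normalized to 57 uM ketoconazole.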

[11] = target: Cytochrome P450 2C19 (Homo sapiens) (UniProt P33261); assay: qHTS Assay for Inhibitors and Substrates of Cytochrome P450 2C19 (AID 899); details: recombinant CYP2C19, luciferin-H EGE luminescence; series mostly up to 57.1 µM; also: potency is read from the fitted curve at half-maximal effect; nearly all actives have a fitted effect of over 60% in size
Chain of Cytochrome P450 2C19 (Homo sapiens) (P33261 whole entry, looked up): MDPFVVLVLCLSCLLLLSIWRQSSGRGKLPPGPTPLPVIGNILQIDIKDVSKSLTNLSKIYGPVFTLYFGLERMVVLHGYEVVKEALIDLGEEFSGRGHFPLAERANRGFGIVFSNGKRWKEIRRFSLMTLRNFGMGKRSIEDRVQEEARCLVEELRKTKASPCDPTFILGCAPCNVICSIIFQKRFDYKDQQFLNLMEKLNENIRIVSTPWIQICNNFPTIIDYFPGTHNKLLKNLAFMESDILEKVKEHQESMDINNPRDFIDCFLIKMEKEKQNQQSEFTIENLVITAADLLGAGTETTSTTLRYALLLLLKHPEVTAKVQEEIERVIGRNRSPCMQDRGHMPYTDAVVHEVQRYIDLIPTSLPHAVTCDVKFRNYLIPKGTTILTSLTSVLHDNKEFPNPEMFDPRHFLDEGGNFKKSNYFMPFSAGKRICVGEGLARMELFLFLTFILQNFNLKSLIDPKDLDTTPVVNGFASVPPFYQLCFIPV
In short: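 In 50mM KPO4, the reaction held 5nM enzyme and KM-level (10uM) Luciferin-H EGE; it ran 60 min at 37C after NADPH regeneration and a 10 min compound preincubation. Luminescence values were scaled to 57uM ketoconazole as complete inhibition.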

[12] = target: Dual specificity protein kinase CLK4 (Homo sapiens) (UniProt Q9HAZ1); assay: qHTS Assay for Inhibitors of CDC-like Kinase 4 (Kinase-Glo Assay) (AID 1770); details: recombinant Clk4, Kinase-Glo ATP depletion luminescence; series mostly up to 66.7 µM; also: nearly all actives have a fitted effect of over 65% in size; also: potency is read from the fitted curve at half-maximal effect
Chain of Dual specificity protein kinase CLK4 (Homo sapiens) (Q9HAZ1 whole entry, looked up): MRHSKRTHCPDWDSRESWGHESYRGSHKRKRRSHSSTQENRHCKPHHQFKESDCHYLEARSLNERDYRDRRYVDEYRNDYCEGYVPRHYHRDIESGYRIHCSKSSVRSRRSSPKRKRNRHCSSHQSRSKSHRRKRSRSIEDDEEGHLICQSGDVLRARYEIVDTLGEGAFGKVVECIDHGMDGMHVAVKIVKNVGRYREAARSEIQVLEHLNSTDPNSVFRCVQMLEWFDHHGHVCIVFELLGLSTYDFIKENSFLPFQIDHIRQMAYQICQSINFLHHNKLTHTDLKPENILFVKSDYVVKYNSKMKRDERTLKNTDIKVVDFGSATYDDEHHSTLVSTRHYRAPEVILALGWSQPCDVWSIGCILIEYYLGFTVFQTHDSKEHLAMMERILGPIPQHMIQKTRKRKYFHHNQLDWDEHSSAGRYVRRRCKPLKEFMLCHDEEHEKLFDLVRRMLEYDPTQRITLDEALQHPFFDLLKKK
In short: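 Inhibition was judged from remaining ATP, measured by Ultra-Glo luciferase bioluminescence after Clk4 (25 nM) had acted on RS peptide at 1 uM ATP for 4.5 hours, room temperature.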

[13] = target: Dual specificity protein kinase CLK4 (Homo sapiens) (UniProt Q9HAZ1); assay: qHTS Assay for Inhibitors of CDC-like Kinase 4 (ADP-Glo Assay) (AID 1771); details: recombinant CLK4, ADP-Glo luminescence; series mostly up to 80 µM; also: nearly all actives have a fitted effect of over 70% in size; also: potency is read from the fitted curve at half-maximal effect
In short: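 Kinase reaction: Clk4 at 25 nM, RS repeat peptide substrate at 100 uM, ATP at 1 uM, 1 hr, room temperature. Product ADP detected as luciferase signal via ADP-Glo.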

[14] = target: Dual specificity protein kinase CLK4 (Homo sapiens) (UniProt Q9HAZ1); assay: qHTS Assay for Inhibitors of CDC-like Kinase 4 (ADP-FP Assay) (AID 1795); details: Transcreener ADP fluorescence polarization; series mostly up to 50 µM; also: nearly all actives have a fitted effect of over 60% in size; also: potency is read from the fitted curve at half-maximal effect
In short: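 Inhibition of ADP formation by 6.25 nM Clk4 is measured using 1 uM ATP and 100 uM RS repeat peptide over one hour. Produced ADP displaces a fluorescent tracer from antibody, lowering polarization.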

[15] = target: Ubiquitin carboxyl-terminal hydrolase 1 (Homo sapiens) (UniProt O94782); assay: Inhibitors of USP1/UAF1: Pilot qHTS (AID 504865); details: purified USP1/UAF1, Ub-rhodamine cleavage fluorescence; series mostly up to 54.9 µM;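 also: rhodamine fluorescence freed from ubiquitin-rhodamine substrate followed over time; top concentration of the series differs between compounds; % is scaled to controls: 0 for no effect and ±100 for the full control effect; nearly all actives have a fitted effect of over 35% in size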
Chain of Ubiquitin carboxyl-terminal hydrolase 1 (Homo sapiens) (O94782 whole entry, looked up): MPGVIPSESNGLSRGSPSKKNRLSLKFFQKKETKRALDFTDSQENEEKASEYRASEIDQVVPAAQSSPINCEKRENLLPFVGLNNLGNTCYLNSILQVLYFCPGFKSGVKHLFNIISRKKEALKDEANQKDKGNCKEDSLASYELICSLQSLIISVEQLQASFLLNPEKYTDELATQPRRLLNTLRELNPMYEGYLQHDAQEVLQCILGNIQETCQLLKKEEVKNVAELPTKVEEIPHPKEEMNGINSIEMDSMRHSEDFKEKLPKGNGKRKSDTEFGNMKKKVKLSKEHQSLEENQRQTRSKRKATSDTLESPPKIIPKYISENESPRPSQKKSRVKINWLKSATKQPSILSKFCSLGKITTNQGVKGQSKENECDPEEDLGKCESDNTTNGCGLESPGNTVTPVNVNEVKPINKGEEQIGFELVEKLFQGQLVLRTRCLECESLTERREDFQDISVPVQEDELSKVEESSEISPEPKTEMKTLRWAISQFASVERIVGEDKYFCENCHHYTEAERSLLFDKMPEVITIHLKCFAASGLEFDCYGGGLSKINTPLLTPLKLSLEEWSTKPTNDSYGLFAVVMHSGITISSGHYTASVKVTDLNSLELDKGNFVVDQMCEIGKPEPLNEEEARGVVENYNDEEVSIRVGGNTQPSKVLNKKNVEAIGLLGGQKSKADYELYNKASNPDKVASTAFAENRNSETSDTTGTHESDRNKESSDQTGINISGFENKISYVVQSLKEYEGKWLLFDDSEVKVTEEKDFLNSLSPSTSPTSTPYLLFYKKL
In short: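 Kinetic fluorescence assay: 1nM USP1/UAF1, 15 min compound preincubation, then 150nM Ub-Rho; 480/540 nm.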

[16] = Primary qHTS for small molecule stabilizers of the endoplasmic reticulum resident proteome: Secreted ER Calcium Modulated Protein (SERCaMP) assay (AID 1508630); details: SH-SY5Y GLuc-SERCaMP (Gaussia luciferase released on ER calcium loss) secretion, thapsigargin, luminescence; series mostly up to 38.4 µM; also: % is scaled to controls: 0 for no effect and ±100 for the full control effect
In short: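 GLuc-SERCaMP-expressing SH-SY5Y cells, pretreated 16 h with compound, are challenged with thapsigargin to empty ER calcium stores; after 4 h, coelenterazine is added directly to the medium and luminescence is imaged.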

[17] = target: 3',5'-cyclic-AMP phosphodiesterase 4B (Homo sapiens) (UniProt Q07343); assay: qHTS Assay for Inhibitors of PDE-IV (AID 607; active = well fitted activation curve with a large enough effect in the main read-out, with a control signal flat, not every such curve was filed as active; also: % of control where 0% means no effect); details: HEK293 ACTOne CNG channel cells, membrane potential fluorescence; series mostly up to 22.9 µM
Chain of 3',5'-cyclic-AMP phosphodiesterase 4B (Homo sapiens) (Q07343 whole entry, looked up): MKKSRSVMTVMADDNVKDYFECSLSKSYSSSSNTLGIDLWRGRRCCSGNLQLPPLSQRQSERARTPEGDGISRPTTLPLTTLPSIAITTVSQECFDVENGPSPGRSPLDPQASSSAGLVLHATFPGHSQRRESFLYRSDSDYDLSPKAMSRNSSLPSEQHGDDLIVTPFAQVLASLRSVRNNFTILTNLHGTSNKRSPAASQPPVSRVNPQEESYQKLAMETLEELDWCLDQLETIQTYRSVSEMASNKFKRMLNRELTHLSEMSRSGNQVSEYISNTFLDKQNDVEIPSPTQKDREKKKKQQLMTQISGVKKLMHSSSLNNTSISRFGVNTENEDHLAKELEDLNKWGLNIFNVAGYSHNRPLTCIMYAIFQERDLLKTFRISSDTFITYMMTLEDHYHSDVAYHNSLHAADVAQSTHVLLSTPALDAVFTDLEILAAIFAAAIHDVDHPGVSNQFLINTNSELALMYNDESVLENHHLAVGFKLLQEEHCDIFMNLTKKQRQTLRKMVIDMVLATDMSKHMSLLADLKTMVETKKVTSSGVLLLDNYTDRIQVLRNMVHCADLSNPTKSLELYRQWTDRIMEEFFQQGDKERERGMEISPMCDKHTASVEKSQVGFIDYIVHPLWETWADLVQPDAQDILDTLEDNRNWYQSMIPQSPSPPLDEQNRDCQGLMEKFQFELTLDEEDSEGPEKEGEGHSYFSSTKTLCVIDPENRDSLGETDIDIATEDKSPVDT
In short: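 ACTOne HEK293 cells carry a modified cAMP-gated CNG channel and express endogenous PDE4; plated 1000 cells/well, compounds up to 22.9 uM final. Membrane-potential dye fluorescence (ex 535/em 590) was read; parental cells received 10 uM forskolin + 100 uM RO 20-1724.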

c1ccc(CNc2ncncc2-c2ccc3c(c2)OCO3)cc1
active: Potency [3] 0.126 µM | Potency [9] 0.501 µM | Potency [11] 0.501 µM | Potency [12] 6.31 µM | Potency [13] 7.08 µM | Potency [14] 2.51 µM
inactive: Potency [1] > 11.4 µM | activity change, negative = inhibition [2] -23.4% | activity change, negative = inhibition [4] 7.28% | activity, negative = inhibition [5] -0.121% | Potency [6] > 46 µM | Potency [7] > 46 µM | Potency [8] | Potency [10] | Potency [15] | outcome [16]

COc1cccc(-c2nccc(NCc3cccnc3)n2)c1
inactive: Potency [1] > 11.4 µM | activity change, negative = inhibition [2] -20.9% | activity change, negative = inhibition [4] 8.95% | activity, negative = inhibition [5] -2.24% | Potency [6] > 46 µM | Potency [7] > 46 µM | Potency [17] | Potency [10] | Potency [15] | outcome [16]
active: Potency [3] 0.158 µM | Potency [9] 1.26 µM | Potency [12] 7.08 µM | Potency [13] 7.08 µM | Potency [14] 6.31 µM

CN1CCN(c2ncc3ncc(=O)n(CCc4ccccc4)c3n2)CC1
active: Potency [3] 3.98 µM | Potency [11] 6.31 µM | Potency [12] 25.1 µM | Potency [13] 15.8 µM
inactive: Potency [1] > 11.4 µM | activity change, negative = inhibition [2] -5.68% | activity change, negative = inhibition [4] -2.1% | activity, negative = inhibition [5] 9.6% | Potency [6] > 9.22 µM | Potency [7] > 46 µM | Potency [8] | Potency [10] | Potency [14] | Potency [15] | outcome [16]

COCCn1c(=O)c(-c2cccs2)nc2cnc(OC)nc21
inactive: Potency [1] > 11.4 µM | activity change, negative = inhibition [2] 6.04% | activity change, negative = inhibition [4] 15.6% | activity, negative = inhibition [5] 6.32% | Potency [6] > 9.22 µM | Potency [7] > 46 µM | Potency [8] | Potency [10] | Potency [12] | Potency [13] | Potency [14] | Potency [15] | outcome [16]
active: Potency [3] 2.51 µM

COc1ncc2nc(CCc3ccccc3)c(=O)n(CCc3ccccc3)c2n1
active: Potency [3] 3.98 µM | Potency [9] 3.16 µM | Potency [11] 7.94 µM
inactive: Potency [1] > 11.4 µM | activity change, negative = inhibition [2] -0.194% | activity change, negative = inhibition [4] -0.888% | activity, negative = inhibition [5] -1.74% | Potency [6] > 9.22 µM | Potency [7] > 46 µM | Potency [8] | Potency [10] | Potency [12] | Potency [13] | Potency [14] | Potency [15] | outcome [16]

Reference: PubChem BioAssay (NCATS)
